Results as given in the supplement of paper PMC6555819.

system: RARg homodimer (NR concentration 270 nM); assay: PBM binding z-score (relative to random genomic background probes); higher = stronger binding; sequences stand for … in GC…GCGATTGACAGCGTAGAATGAAGG
Summary of the method: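 The probes on custom Agilent 4×180K protein-binding microarrays were double-stranded, with 34-nt variable regions bearing direct-repeat seeds, single-nucleotide variants, half-site ablations and random human genomic background sequences. Incubation lasted 1 h with ligand-free nuclear receptor dimers in PBS pH 7.4, 2% milk, 0.02% Triton X-100, 1 mM DTT, 0.2 mg/mL BSA and 0.4 mg/ml salmon testes DNA. Antibodies against each partner (one per run) detected bound dimers, and fluorescence scans were regression-normalized. Binding z-scores take the random background probes as reference.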

Sequence | PBM binding z-score
GCTCGGAGGACAAGGTCAGAGGTTTGTCCGTAGA | 3.27
GGAACGAGGGCATTCAAGTTGATAGCATGGCGAT | 1.74
CGTTACGGGTCACGAGGTTATAGCACGACGAGCG | 5.62
AGTCAAAGTTCACTAGGTACCGTAAGATTCAGCT | 5.92
GGAACGAGGGCAATCGAGTTGATAGCATGGCGAT | 1.22
GGAGCGAGGGCATTCGAGTTGATAGCATGGCGAT | 1.26
CTCGAAAGGACGTGCTCAGGTGAGTATACCAAAC | 0.547
TCTCGGAGCACACGAAAGGTCAGAGCTCGACATC | 3.53
TTACCAAGGTGAGCTGATGTCGTTGATCCAACTC | 0.147
TTTAGTTGGTCACGGAGGTCACACACGACGGGTA | 5.2
TCTAATTGGTCACGGAGGTCACACACGACGGGTA | 5.18
TCGAGTAGGTTAGGGACATTCAGAATGGCGTCGA | 0.37
TCTAGTTGGTCACAGGTCACACACTCGAAATGCG | 3.33
TCTATTAGTTGATTAGGTCAACCGAAACAGCGGA | 2.68
CGAACTAGGTCATCCAGGACAGTGGATACATTGA | 4.8
TCGAGTAGGTTAAGGGCATTCAGAATGGCGTCGA | 1.23
CGTCCAAGGTCAGAAAGGTCAGTGAATGCCGAGT | 6.89
AGAATGAGGTTATTAAGATCAGGAAATTGCGGTC | 0.9
CAAACTAGGTCATTGACAGGACAGTGAATAGTAA | 4.67
TCTGCTCGGTCAACGATGGTCAGCTAATCTGCTA | 2.83

Sequence | PBM binding z-score
CCGACTGGTGCAAGGTTACCATAACGCACAGCCA | 0.421
GCTGCTAGGTCAACTGATGGTCAGCTTAAGCTCG | 5.28
CGAACGAGGGCATGTGTTGATAGCAAATGCCGAT | 1.7
CCTCGGATGACAGAAGGTCAGAGCTGTCCGCTTT | 2.16
GGAACGAGCGCAAGTTGATAGCAGAGTTTGATGG | -0.47
TTACCAAGTTGAGCTGAGGTCGTTGATCCAACTC | 0.0622
GCGACTGGGGCATCAGCAGGTTACCATGACTTAA | 0.815
CCTAGTTGGTCAAGTTCACACACGCTATAGGTAC | 2.72
ATCGAAAGGTCGACGAGGCGAGTATACACCGTTT | 3.74
TAACCAAGGTGAGCTGAGGTCGTTGATCCAACTC | 0.926
CTACCAAGGAGAACAAGGTCGTTGATTACTATTC | 0.266
CCGACTCGGGCAGAAAGGTTACCATACCATCCGG | 1.02
CCTACTGGGCCAAGGGCATTGATCAGTCAAAGCA | 0.289
CCGACTGGGGCACAGGTTACCATACTCAGTACGA | 0.906
ACTAGCAGGCCAAGTTTGGGTCACGCAAACAAAG | 2.19
CGAACTAGGTCAGTACAGGACAGTGAAGGATGAT | 3.79
CCTCGGAGGACAGCAGGTCAGAGCTGTCCGCTTT | 1.91
ATCTCTAGGTAAGACTCAGTACAGTGAAGAACGC | 0.586
CCGACTGAGGCATAAGGTTACCATAAGCCAGCCC | 0.395
